Results on 11 compounds are retold here after PubChem BioAssay (NCATS).

Assay [1] in a line: qHTS of pediatric cancer cell lines to identify multiple opportunities for drug repurposing: Primary screen for A673 cells (AID 1347092). Further: nearly all actives have a fitted effect of over 45% in size. Further: potency means the concentration at half of the fitted maximal effect. Put shortly: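 Cell viability of A673 measured by CellTiter-Glo ATP luminescence after 48 hours compound exposure. Dilution series spanned 0.78 nM to 46 µM (MIPE, 11-point) or 0.59 nM to 46 µM (NPC, 8-point); bortezomib 2.3 uM positive control.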
Background: Quantitative high-throughput screening tests each substance at several concentrations.

Assay [2] in a line: qHTS of pediatric cancer cell lines to identify multiple opportunities for drug repurposing: Primary screen for SK-N-MC cells (AID 1347093). Further: potency means the concentration at half of the fitted maximal effect. Put shortly:
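Metabolically active cells were quantified by ATP-dependent luminescence (CellTiter-Glo, 15 min at room temperature) following 48 h treatment. Cells had been plated at 500-1,000 per well and settled for 5 h beforehand.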

A short description of assay [3]: qHTS of pediatric cancer cell lines to identify multiple opportunities for drug repurposing: Primary screen for BT-37 cells (AID 1347094). Further: potency means the concentration at half of the fitted maximal effect. A digest of the protocol: (§1)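 Readout: CellTiter-Glo luminescence, 48 h treatment. Controls DMSO (neutral) and bortezomib 2.3 µM final (positive). Potency and efficacy taken from primary-screen concentration-response curves.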
A short description of assay [4]: qHTS of pediatric cancer cell lines to identify multiple opportunities for drug repurposing: Primary screen for NB-EBc1 cells (AID 1347095). Further: potency means the concentration at half of the fitted maximal effect. A digest of the protocol: as §1
Assay [5] can be described thus: qHTS of pediatric cancer cell lines to identify multiple opportunities for drug repurposing: Primary screen for U-2 OS cells (AID 1347096). Further: nearly all actives have a fitted effect of over 50% in size. Further: potency means the concentration at half of the fitted maximal effect. A digest of the protocol:
(§2)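 Cells (500-1,000/well) in growth media were settled 5 h at 37 degrees C, then given compounds for 48 h. Viability was read as CellTiter-Glo luminescence. Primary runs used MIPE at 11 points (0.78 nM-46 µM) and NPC at 8 points (0.59 nM-46 µM); follow-ups used 11 points.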

Assay [6] is described as follows: qHTS of pediatric cancer cell lines to identify multiple opportunities for drug repurposing: Primary screen for Saos-2 cells (AID 1347097). Further: nearly all actives have a fitted effect of over 40% in size. Further: potency means the concentration at half of the fitted maximal effect. Put shortly: as §1
The nature of assay [7]: qHTS of pediatric cancer cell lines to identify multiple opportunities for drug repurposing: Primary screen for SK-N-SH cells (AID 1347098). Further: nearly all actives have a fitted effect of over 65% in size. Further: potency means the concentration at half of the fitted maximal effect. Put shortly: (§3)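 Cells (500-1,000/well) rested 5 h, then received compounds for 48 h; metabolically active cells were measured by CellTiter-Glo luminescence. Final concentrations spanned up to 46 µM (MIPE, 11-point) or 0.59 nM-46 µM (NPC, 8-point) in primary screens, 11-point in follow-ups.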

Assay [8] in a line: qHTS of pediatric cancer cell lines to identify multiple opportunities for drug repurposing: Primary screen for LAN-5 cells (AID 1347100). Further: potency means the concentration at half of the fitted maximal effect. Put shortly: as §2
Assay [9] is described as follows: qHTS of pediatric cancer cell lines to identify multiple opportunities for drug repurposing: Primary screen for BT-12 cells (AID 1347101). Further: nearly all actives have a fitted effect of over 25% in size. Further: potency means the concentration at half of the fitted maximal effect. Put shortly: as §3
Assay [10] is described as follows: qHTS of pediatric cancer cell lines to identify multiple opportunities for drug repurposing: Primary screen for OHS-50 cells (AID 1347103). Further: nearly all actives have a fitted effect of over 40% in size. Further: potency means the concentration at half of the fitted maximal effect. Put shortly: as §3
A short description of assay [11]: qHTS of pediatric cancer cell lines to identify multiple opportunities for drug repurposing: Primary screen for RD cells (AID 1347104). Further: nearly all actives have a fitted effect of over 55% in size. Further: potency means the concentration at half of the fitted maximal effect. A digest of the protocol: as §1
Assay [12] is described as follows: qHTS of pediatric cancer cell lines to identify multiple opportunities for drug repurposing: Primary screen for MG 63 (6-TG R) cells (AID 1347105). Further: nearly all actives have a fitted effect of over 50% in size. Further: potency means the concentration at half of the fitted maximal effect. A digest of the protocol:
as §1

Assay [13] in a line: qHTS of pediatric cancer cell lines to identify multiple opportunities for drug repurposing: Primary screen for Rh41 cells (AID 1347108). Further: nearly all actives have a fitted effect of over 70% in size. Further: potency means the concentration at half of the fitted maximal effect. A digest of the protocol: as §1
A short description of assay [14]: qHTS of pediatric cancer cell lines to identify multiple opportunities for drug repurposing: Confirmatory screen for NB1643 cells (AID 1347109). Further: nearly all actives have a fitted effect of over 45% in size. Further: potency means the concentration at half of the fitted maximal effect. Put shortly:
as §2

Assay [15] in a line: qHTS of pediatric cancer cell lines to identify multiple opportunities for drug repurposing: Confirmatory screen for A673 cells (AID 1347110).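 Further: cells exposed to compound for 48 h before the viability read; nearly all actives have a fitted effect of over 65% in size.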 Further: potency means the concentration at half of the fitted maximal effect. Put shortly:
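Viability was read as ATP luminescence (CellTiter-Glo) after 48 h of compound exposure at 37 C in A673 cells seeded at 500-1,000/well. Titrations reached 46 uM final, with 11 points in the confirmatory screen. Concentration-response curves were fitted directly.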

The nature of assay [16]: qHTS of pediatric cancer cell lines to identify multiple opportunities for drug repurposing: Primary screen for Rh18 cells (AID 1347102). Further: nearly all actives have a fitted effect of over 65% in size. Further: potency means the concentration at half of the fitted maximal effect. Put shortly:
as §2

Assay [17] in a line: qHTS of pediatric cancer cell lines to identify multiple opportunities for drug repurposing: Primary screen for NB1643 cells (AID 1347099). Further: nearly all actives have a fitted effect of over 50% in size. Further: potency means the concentration at half of the fitted maximal effect. Put shortly: as §1
A short description of assay [18]: qHTS of pediatric cancer cell lines to identify multiple opportunities for drug repurposing: Primary screen for control Hh wild type fibroblast cells (AID 1347106).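 Further: series mostly up to about 46 µM; a drop in luminescence marks cytotoxicity and a rise apparent proliferation; nearly all actives have a fitted effect of over 55% in size.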 Put shortly: as §2
Assay [19] can be described thus: qHTS of pediatric cancer cell lines to identify multiple opportunities for drug repurposing: Primary screen for Rh30 cells (AID 1347107). Further: series mostly up to about 46 µM; nearly all actives have a fitted effect of over 75% in size. Put shortly: as §2

Structures are written as SMILES. Records with an inconclusive call do not appear. The source made the active and inactive calls. The call rests on the fitted dose curve; in most records, active means well fitted curve in the direction sought with a large enough effect; inconclusive means small, poorly fitted or top-dose-only effect, or another doubt; inactive means no such curve, though single readings can be large; an effect the other way counts as inactive or inconclusive.

Take `C[C@@H]1O[C@@H](O[C@@H]2C=C3CC[C@@H]4[C@@H](CC[C@]5(C)[C@H](c6ccc(=O)oc6)CC[C@@]45O)[C@@]3(C)CC2)[C@H](O)[C@H](O)[C@H]1O`: the Potency was 0.0148 µM (active) in [1]; 0.0083 µM (active) in assay [2]; 0.0097 µM (active) in [3]; 0.0418 µM (active) in assay [4]; 0.0235 µM (active) in assay [5]; 0.0526 µM (active) in assay [6]. In addition, the Potency in [7] is 0.0961 µM (active); in [8] it was 0.0148 µM (active); in [9] it was 0.0193 µM (active); in assay [10] it was 0.0172 µM (active); in assay [11], 0.0074 µM (active); in assay [12] it was 0.0047 µM (active). Moreover, the Potency in [13] is 0.0235 µM (active); in [14] it was 0.0827 µM (active); in assay [15], 0.0522 µM (active).

For `CCCCCCCCCCCCCCCC[N+](C)(C)C`, the Potency in [1] was 4.22 µM (active); in assay [2] it was 5.31 µM (active); in assay [7], 17.2 µM (active); in [8] it was 23.7 µM (active); in assay [9] it was 7.77 µM (active); in assay [16], 5.31 µM (active). Besides, the Potency in assay [10] was 3.89 µM (active); in assay [11], 13.3 µM (active); in assay [12], 21.1 µM (active).

Consider `N#C[C@H](O[C@@H]1O[C@H](CO[C@@H]2O[C@H](CO)[C@H](O)[C@H](O)[C@H]2O)[C@H](O)[C@H](O)[C@H]1O)c1ccccc1`, for which the Potency is 29.6 µM (active) in [1]; 10.5 µM (active) in [2]; 24.3 µM (active) in assay [3]; 18.7 µM (active) in assay [6]; 11.8 µM (active) in assay [17]; 23.5 µM (active) in assay [8]. Further, the Potency in assay [9] is 24.3 µM (active); in assay [10], 21.7 µM (active); in assay [11], 33.2 µM (active). Further, the Potency entry in assay [4], in [5] and in assay [18] was “inactive” throughout.

On to `C[C@]12CCC(=O)C(O)=C1CC[C@@H]1[C@H]3CCC(=O)[C@@]3(C)CC[C@@H]12`, for which the Potency entry in [1], in assay [2], in [3], in assay [4], in assay [5] and in [7] was “inactive” throughout. Moreover, the Potency result in assay [8], in assay [9], in assay [16], in assay [11], in assay [18] and in assay [19] was “inactive” in each case.

Turning to `CN(C)NC(=O)CCC(=O)O`, the Potency entry in [1], in assay [2], in [3], in assay [4], in assay [5] and in assay [7] was “inactive” in each case. The Potency entry in assay [8], in [9], in assay [16], in assay [11], in [12] and in assay [19] was “inactive” in each case.

Take `Cc1c(C(=O)Nc2cccc(C(F)(F)F)c2)cc(-c2ccccc2)n1CCCN1CCOCC1`: the Potency in assay [1] was 11.8 µM (active); in [2], 13.2 µM (active); in [3], 27.3 µM (active); in assay [4] it was 18.7 µM (active); in assay [6], 18.7 µM (active); in assay [7] it was 24.1 µM (active). Further, the Potency is 18.7 µM (active) in assay [8], 24.3 µM (active) in assay [10], 18.7 µM (active) in [11] and 42.7 µM (active) in assay [14]. Moreover, the Potency result in [18] is “inactive”.

With `CC(O)CN1CCN(CC(=O)[O-])CCN(CC(=O)[O-])CCN(CC(=O)[O-])CC1.[Gd+3]` (stereo unspecified), the Potency result in assay [1], in assay [2], in assay [4], in [5], in assay [6] and in assay [7] was “inactive” each time. Besides, the Potency entry in [17], in assay [8], in assay [9], in assay [16], in assay [10] and in [11] was “inactive” in each case. Moreover, the Potency entry in [12], in assay [18], in assay [19] and in [13] was “inactive” each time.

Turning to `CS(=O)(=O)c1ccc(C(=O)C2C(=O)CCCC2=O)c([N+](=O)[O-])c1`, the Potency entry in assay [1], in [3], in assay [4], in [5], in assay [6] and in assay [7] was “inactive” in each case. Moreover, the Potency entry in [8], in assay [9], in [16], in assay [10], in assay [12] and in [18] was “inactive” each time. The Potency result in assay [19], in assay [14] and in assay [15] was “inactive” each time. Moreover, the Potency in assay [2] and in assay [17] was 0.001 µM (active) in each case.

With `C[C@]12CC[C@H](O)CC1=CC[C@H]1[C@H]3CCC(=O)[C@@]3(C)CC[C@@H]12`, the Potency is 18.7 µM (active) in assay [1] and 16.6 µM (active) in assay [2]. Besides, the Potency entry in [3], in [5], in assay [7], in assay [9], in [16] and in assay [11] was “inactive” throughout.

With `c1ccc(CCCN2CCN(CCOC(c3ccccc3)c3ccccc3)CC2)cc1`, the Potency in [1] is 23.5 µM (active); in assay [3], 24.3 µM (active); in assay [17] it was 26.4 µM (active); in [8] it was 29.6 µM (active); in assay [10], 21.7 µM (active); in assay [11] it was 29.6 µM (active). Moreover, the Potency result in assay [5] and in [18] was “inactive” each time.

On to `O=C(O)CCCOc1ccc(Cl)cc1Cl`, for which, in [1], the Potency was 0.313 µM (active). The Potency result in assay [2], in [3], in assay [4], in assay [5], in assay [6] and in assay [17] was “inactive” in each case. Further, the Potency result in [8], in assay [9], in [16], in [11], in assay [12] and in [18] was “inactive” each time. The Potency result in [19], in [13] and in [15] was “inactive” throughout.
